Assay outcomes: PubChem BioAssay, DiRusso Lab, Biochemistry Department, University of Nebraska
Algae TAG accum: inducers of triacylglycerol accumulation in Chlamydomonas reinhardtii algae; Chlamydomonas reinhardtii TAG, Nile Red fluorescence, 72 h; 44,000 tested, 0.84% active; calls only at 10 µM (by protocol); call rule not given here;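 note: hits raise Nile Red signal meaning more stored TAG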
* = called active by the depositor. This is one part of a sample in which hits are shown more often than they occur.

Results for O=c1c(CN2CCCCCC2)coc2ccc(Cl)cc12 ?
Algae TAG accum: inactive

Results for Brc1ccc(CN2CCN(c3ccccn3)CC2)cc1 ?
Algae TAG accum: inactive

Results for COCCNC(=O)c1ccc(OC)c([N+](=O)[O-])c1 ?
Algae TAG accum: inactive

What do the screens show for `O=C(O)c1ccc(NC(=O)c2ccccc2Cl)cc1`?
Algae TAG accum: inactive

How did Cc1ccc(C(=O)Nc2ccc(C(C)C)cc2)cc1 do in these assays?
Algae TAG accum: inactive

What do the screens show for `COc1ccc(CSc2nnc(-c3ccc(Cl)cc3Cl)o2)cc1`?
Algae TAG accum: inactive

What do the screens show for `CCCCn1c(NC(C)=O)nc2ccccc21`?
Algae TAG accum: inactive

Results for COCCC(=O)NC12CC3CC(CC(C3)C1)C2 ?
Algae TAG accum: inactive

How did COc1ccc(N2CCN(Cc3cc(OC)cc(OC)c3)CC2)cc1 do in these assays?
Algae TAG accum: inactive

How did COc1ccc(C2CC(=O)C3=C(C2)Nc2ccccc2NC3c2c[nH]c3ccccc23)cc1 (stereo not drawn) do in these assays?
Algae TAG accum: inactive

How did CC1CCC(N2CCN(Cc3ccccc3)CC2)CC1 (stereo not drawn) do in these assays?
Algae TAG accum: active

Results for O=C(c1ccc(CN2CCc3ccccc3C2)cc1)N1CCN(c2ccccc2F)CC1 ?
Algae TAG accum: active

How did CCN1CCN(CC2CCCCC2)CC1 do in these assays?
Algae TAG accum: inactive

What do the screens show for `O=C(Nc1cccc2c1CCCC2)C(Cl)Cl`?
Algae TAG accum: inactive

What do the screens show for `CCS(=O)(=O)Nc1c(C)cc(C)cc1C`?
Algae TAG accum: inactive

What do the screens show for `C=C(C)Cn1c(Cc2ccccc2)nnc1SCC(=O)O`?
Algae TAG accum: inactive

Results for Cc1cc(C)n(CC(O)COc2ccc(C(C)C)c(C)c2)n1 (stereo not drawn) ?
Algae TAG accum: inactive

What do the screens show for `O=C(NC1CCCCCC1)c1ccc([N+](=O)[O-])cc1`?
Algae TAG accum: inactive

Results for CCOc1cc(CN2CCN(c3ccccc3OC)CC2)ccc1OC ?
Algae TAG accum: inactive

What do the screens show for `Cc1c(C(=O)Nc2ccccc2C(=O)NCc2ccccc2)cccc1[N+](=O)[O-]`?
Algae TAG accum: active

Results for CC(NC(=O)c1ccccc1[N+](=O)[O-])C1CC2CCC1C2 (stereo not drawn) ?
Algae TAG accum: inactive

What do the screens show for `COc1ccc(Cc2cnc(NC(=O)Cc3ccccc3)s2)cc1`?
Algae TAG accum: inactive

Results for CN(C)c1ccc(-c2nc3ccc([N+](=O)[O-])cc3[nH]2)cc1 ?
Algae TAG accum: inactive

Results for CCN1CCN(C2CCC(C)CC2)CC1 (stereo not drawn) ?
Algae TAG accum: active

What do the screens show for `N#CSC(CS(=O)(=O)c1ccccc1[N+](=O)[O-])c1ccccc1` (stereo not drawn)?
Algae TAG accum: inactive

How did CSC1=C(C#N)C(c2ccc(Cl)cc2)C(C(C)=O)=C(C)N1 (stereo not drawn) do in these assays?
Algae TAG accum: inactive

How did COc1ccc(N2CCN(C(=O)COc3ccc(Cl)cc3)CC2)cc1 do in these assays?
Algae TAG accum: inactive

Results for O=S(=O)(NCCc1cccc(Cl)c1)c1ccc(F)cc1 ?
Algae TAG accum: inactive

What do the screens show for `Cc1ccc2nc(NC(=O)C3CCCCC3C(=O)O)sc2c1` (stereo not drawn)?
Algae TAG accum: inactive

What do the screens show for `Cc1ccc(C(C)CCN2CCN(C)CC2)o1` (stereo not drawn)?
Algae TAG accum: inactive

What do the screens show for `Cc1cc(C)c(NC(=O)COc2ccccc2C)c(Cl)c1`?
Algae TAG accum: inactive

What do the screens show for `COc1ccc(C(=O)N2CCN(C3CCC(c4ccccc4)CC3)CC2)cc1OC` (stereo not drawn)?
Algae TAG accum: inactive

How did Cc1c(C(=O)Nc2ccccc2C(N)=O)cccc1[N+](=O)[O-] do in these assays?
Algae TAG accum: inactive

What do the screens show for `Cc1cc(C=O)c(C)n1-c1ccc(O)cc1`?
Algae TAG accum: inactive

Results for COc1cccc(NC(=O)CN(c2cc(Cl)ccc2C)S(C)(=O)=O)c1 ?
Algae TAG accum: inactive

Results for Cc1ccc(S(=O)(=O)N2CCC(N3CCCCC3)CC2)cc1 ?
Algae TAG accum: inactive

What do the screens show for `COc1ccc(N2CCN(Cc3ccsc3)CC2)cc1`?
Algae TAG accum: active

What do the screens show for `C=CCNC(=O)C(C)N(c1ccc(OCC)cc1)S(C)(=O)=O` (stereo not drawn)?
Algae TAG accum: active

How did Cc1ccc2nc(-c3cccc(Br)c3)cn2c1 do in these assays?
Algae TAG accum: inactive

What do the screens show for `COc1cccc(N2CCN(Cc3ccsc3)CC2)c1`?
Algae TAG accum: active

How did CC(=O)Nc1ccc(C(=O)Nc2ccc(NC(C)=O)cc2Cl)cc1 do in these assays?
Algae TAG accum: inactive

Results for C=CCNCC(=O)NC12CC3CC(CC(C3)C1)C2 ?
Algae TAG accum: active

How did O=C(Nc1ccc(F)cc1)Nc1nnc(-c2ccc3c(c2)OCO3)s1 do in these assays?
Algae TAG accum: inactive

How did CN(CCc1ccccc1)C1CCN(Cc2ccccc2)CC1 do in these assays?
Algae TAG accum: active

How did CN1CCN(CCOCCOc2ccc(Cl)cc2C(C)(C)C)CC1 do in these assays?
Algae TAG accum: inactive

Results for Cc1ccc2nc(-c3ccc(NC(=O)CCCOc4ccc(Cl)cc4)cc3)sc2c1 ?
Algae TAG accum: inactive

Results for Cn1c(SCC(=O)NCc2ccccc2)nnc1-c1ccc(C(C)(C)C)cc1 ?
Algae TAG accum: active

What do the screens show for `O=c1c2ccccc2nc(/C=C/c2cccc([N+](=O)[O-])c2)n1Cc1ccccc1`?
Algae TAG accum: inactive

How did C=CCc1cc(C)ccc1OCCCCN1CCCC1 do in these assays?
Algae TAG accum: inactive

Results for COc1ccccc1N1CCN(C2CCN(Cc3c[nH]c4ccccc34)CC2)CC1 ?
Algae TAG accum: inactive

How did C=CCSc1nnc2c(n1)OC(c1cc3c(cc1[N+](=O)[O-])OCO3)Nc1ccccc1-2 (stereo not drawn) do in these assays?
Algae TAG accum: inactive

Results for Cc1ccc(OCCCN2CCCC2)c(Br)c1 ?
Algae TAG accum: inactive

Results for CCOc1ccccc1C(=O)NC1CCC(NC(=O)c2ccccc2OCC)CC1 (stereo not drawn) ?
Algae TAG accum: inactive

What do the screens show for `c1ccc(OCCN2CCCC2)cc1`?
Algae TAG accum: inactive

What do the screens show for `CC1CN(CC(O)COc2ccc(C(C)(C)C)cc2)CC(C)O1` (stereo not drawn)?
Algae TAG accum: active

How did CC(C)(Oc1ccc(Cl)cc1)C(=O)N1CCN(c2cccc(Cl)c2)CC1 do in these assays?
Algae TAG accum: inactive

What do the screens show for `COc1cc(C(=O)N2CCN(Cc3ccc([N+](=O)[O-])cc3)CC2)cc(OC)c1OC`?
Algae TAG accum: inactive

What do the screens show for `COc1ccc(CNC(=O)CSc2nnc(-c3cccc(OC)c3)n2C)cc1`?
Algae TAG accum: inactive

How did O=C(NC1CCCCC1)c1ccc([N+](=O)[O-])o1 do in these assays?
Algae TAG accum: inactive

How did COCCN1C(=O)C(=O)C(=C(O)c2ccc(C)cc2)C1c1ccc(O)cc1 (stereo not drawn) do in these assays?
Algae TAG accum: inactive

How did c1ccc(C2CCC(N3CCN(Cc4ccncc4)CC3)CC2)cc1 (stereo not drawn) do in these assays?
Algae TAG accum: active

How did COc1cc(C(=O)Nc2cccc(C(=O)c3ccc(C)c(C)c3)c2)cc(OC)c1OC do in these assays?
Algae TAG accum: active
